Sampled rows, rich in hits. Any-hit rate of the full collection: about 3.4%.
RE007 growth inh = qHTS Assay for Inhibitors of the HIV-1 protein Vpr; S. pombe RE007 Vpr strain, BacTiter-Glo ATP luminescence, 24 h; Potency, µM (titrated, usually from 92.2 µM), hits mostly inhibitors; AID 651644, 2012; 360,000 tested, 0.21% active; active means well fitted falling curve with a large enough effect; inconclusive means small, poorly fitted or top-dose-only effect; inactive means no such curve, though single readings can be large or run the other way; further: nearly all actives have a fitted effect of over 50% in size
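Fission yeast strain RE007, carrying one chromosomally integrated HIV-1 vpr copy, was seeded at OD 0.01 in PMG+AL medium with 23 nL pinned compound. After 24 h at 30 °C and 99% humidity, viability was read by BacTiter-Glo luminescence.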
AmpC inh no detg = qHTS Inhibitors of AmpC Beta-Lactamase (assay without detergent); Potency, µM (doses to about 57.1 µM), most hits filed as inhibitors; AID 485341, 2010; AmpC nitrocefin hydrolysis, absorbance 480 nm, 0.0001% Triton; 330,000 tested, 0.52% active; further: nearly all actives have a fitted effect of over 20% in size
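AmpC (5.3 nM in the dispensed reagent) in 20 mM phosphate pH 7.0 with 0.01% (detergent screen) or 0.0001% Triton X-100 was preincubated with compounds for 15 min at room temperature. Nitrocefin was then added from an 800 uM solution, and hydrolysis was followed at 480 nm.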
AmpC inh detg = qHTS Inhibitors of AmpC Beta-Lactamase (assay with detergent). P00811. AmpC hydrolysis of nitrocefin, absorbance 480 nm, 0.01% Triton. Potency, µM (series often up to 114 µM), hits mostly inhibitors. 370,000 tested, 0.041% active; further: nearly all actives have a fitted effect of over 25% in size
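20 mM phosphate pH 7.0 + 0.01% (detergent screen) or 0.0001% Triton X-100; 5.3 nM AmpC reagent; cpd preinc 15 min RT; nitrocefin (800 uM stock) to start; A480 q20 s × 4 min; Activity was normalised to no-enzyme and no-compound control wells.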
Sm TGR block = qHTS Assay for the Inhibitors of Schistosoma Mansoni Peroxiredoxins | AID 485364, 2010 | 360,000 tested, 3% active | Schistosoma mansoni thioredoxin glutathione reductase (TGR), Q962Y6 | purified TGR, DTNB reduction, TNB absorbance 405 nm | Potency, µM (highest dose often 114 µM), actives largely listed as inhibitors; further: nearly all actives have a fitted effect of over 60% in size
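Kinetic colorimetric format: TGR-catalysed, NADPH-driven DTNB reduction monitored via TNB absorbance. Enzyme dispensed at 20 nM; compound exposure 15 min at room temperature before reaction start.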
Giardia FBPA inh = qHTS Assay for Inhibitors of Fructose-1,6-bisphosphate Aldolase from Giardia Lamblia; Potency, µM (top dose mostly 59.6 µM), actives largely listed as inhibitors; AID 2451, 2010; purified Giardia FBPA; 290,000 tested, 0.71% active; further: nearly all actives have a fitted effect of over 55% in size
Target sequence (A8B2U2 whole entry, looked up): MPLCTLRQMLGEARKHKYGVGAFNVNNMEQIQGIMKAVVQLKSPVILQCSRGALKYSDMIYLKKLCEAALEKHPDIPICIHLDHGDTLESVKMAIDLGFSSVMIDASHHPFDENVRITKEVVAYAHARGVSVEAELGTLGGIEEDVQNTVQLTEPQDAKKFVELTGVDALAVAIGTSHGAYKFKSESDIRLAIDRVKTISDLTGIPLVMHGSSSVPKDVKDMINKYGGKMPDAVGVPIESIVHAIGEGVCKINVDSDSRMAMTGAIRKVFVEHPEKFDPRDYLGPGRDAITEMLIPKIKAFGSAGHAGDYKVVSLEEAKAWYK
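Giardia FBPA (40 nM reagent) was preincubated 10 min at RT with compound (up to 57.5 uM final), then substrate plus GAPDH/TPI/NAD/arsenate coupling system with diaphorase/resazurin was added; resorufin fluorescence (525/598 nm) was read after 20 min.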
Numbers stand for hits; i = inactive; ? = inconclusive; nt = not tested or not shown; [ ] = dose if it differs, or a comment. Unless noted, the call rests on the fitted dose curve; in most records, active means well fitted curve in the direction sought with a large enough effect; inconclusive means small, poorly fitted or top-dose-only effect, or another doubt; inactive means no such curve, though single readings can be large; an effect the other way counts as inactive or inconclusive.

SMILES	RE007 growth inh	AmpC inh no detg	AmpC inh detg	Sm TGR block	Giardia FBPA inh
Cc1ccc(C(=O)NC(=S)NNS(=O)(=O)c2ccccc2)cc1	?	i	i	13µM	i
O=C(N/N=C\c1coc2ccccc2c1=O)c1ccco1	i	i	i	28µM	i
CC(=O)N1CCc2cc(S(=O)(=O)CCC(=O)N3CCN(C(=O)c4ccco4)CC3)ccc21	i	i	i	?	i
O=c1cc(-c2cccc(O)c2)oc2ccc(O)cc12	nt	nt	nt	nt	i
CN(CCCC1CCCC1)C(=O)CC1C(=O)NCCN1Cc1cccc(F)c1F (centres undefined)	i	i	i	28.2µM	nt
CC(C)(C)C1=CC(=Nc2ccccc2N)C=C(C(C)(C)C)C1=O	i	i	?	i	i
COc1ccc(C(C)(O)c2nc(-c3ccc(F)cc3OC)cs2)cc1 (centres undefined)	i	nt	nt	nt	nt
CC(NC(=O)CSCc1ccc(Br)cc1)c1ccccc1 (centres undefined)	i	i	i	i	i
Cc1ccc(S(=O)(=O)c2nc(S(C)(=O)=O)sc2N(C)Cc2ccccc2)cc1	nt	nt	i	?	nt
COc1cccc(Cn2ncc3c4sc(B(O)O)cc4n(C)c3c2=O)c1	nt	2.2µM	1.1µM	i	nt
COc1ccc(NC(=O)CN(C)C(=O)COc2ccccc2Cc2ccccc2)cc1	i	i	i	i	nt
Oc1ccccc1C(Nc1nccs1)c1ccc2cccnc2c1O (centres undefined)	i	i	i	1.3µM	?
O=C(C1=C[C@@H]2[C@H]3C(=O)N(c4cccc(Cl)c4)C(=O)[C@H]3[C@@H](C(=O)c3ccc(Cl)cc3)N2C=C1)c1ccccc1	i	12.6µM	i	22.4µM	i
CCN(CC)CCn1c(SCC(=O)NCCC2=CCCCC2)nc2c(sc3ccccc32)c1=O	i	i	i	i	i
CC(=O)Oc1cc(-c2coc3cc(OC(C)=O)c(OC(C)=O)c(OC(C)=O)c3c2=O)cc(OC(C)=O)c1OC(C)=O	nt	nt	nt	nt	5.6µM
CN1C(=O)c2oc3ccccc3c(=O)c2C1c1ccncc1 (centres undefined)	i	i	i	45µM	i
Cc1ccnc(NC(c2cc(C)ccc2O)c2ccc3cccnc3c2O)c1 (centres undefined)	nt	nt	i	0.35µM	nt
CCOC(=O)Cc1csc(NC(=O)Nc2cccc(Cl)c2)n1	i	20µM	i	i	i
Cc1ccc(-c2nc(CS(=O)(=O)CC(=O)NC3CCCCC3C)c(C)o2)cc1 (centres undefined)	i	i	i	35.5µM	i
Cn1c(=O)c2cn3c(c2n(C)c1=O)C(c1ccccc1)CC(c1ccccc1)=N3 (centres undefined)	i	nt	i	13µM	i
COC(=O)C(Cc1ccc(O)cc1)NC(=O)CCC(=O)Nc1ccc(S(N)(=O)=O)cc1 (centres undefined)	i	i	?	i	i
O=[N+]([O-])c1ccc(/C([O-])=C(/C(=S)NCc2ccco2)[n+]2ccccc2)cc1	i	i[11.4 µM]	i	22µM	?
COc1cc(NS(=O)(=O)c2ccc(NC(=S)NC(=O)c3ccco3)cc2)nc(OC)n1	i	i	i	31.6µM	i
O=C(CCl)N1CCN(S(=O)(=O)c2ccc3ccccc3c2)CC1	i	i	i	5.62µM	i
O=C(c1ccc(Cl)cc1)[C@@H]1[C@@H]2C(=O)N(c3ccccc3)C(=O)[C@@H]2C2c3ccccc3C=NN21 (some centres undefined)	i	i	i	i	i
SMILES	RE007 growth inh	AmpC inh no detg	AmpC inh detg	Sm TGR block	Giardia FBPA inh
O=C(COC(=O)/C=C/c1ccco1)Nc1ncc(C(F)(F)F)cc1Cl	i	i	i	?	i
Cc1ccccc1-c1n[nH]c(=S)n1/N=C/C=C/c1ccco1	i	10µM	i	14µM	i
Cc1cccc(C)c1OCC(=O)N/N=C/c1cc2c(cc1[N+](=O)[O-])OCO2	i	i	i	i	i
Cc1nnc(NC(=O)C2CCN(S(=O)(=O)c3cc([N+](=O)[O-])ccc3Cl)CC2)o1	i	i	i	35.5µM	nt
C[C@H](NC(=O)OC(C)(C)C)c1nnc(SCc2c(F)cccc2Cl)o1	nt	nt	i	i	nt
Fc1ccc(CSc2ccc(-c3ccco3)nn2)cc1	i	i	i	45µM	i
CCOC(=O)C1CCCN(C(=O)c2ccc(CS(=O)(=O)c3ccc(C)cc3)o2)C1 (centres undefined)	i	i	i	20µM	i
O=C(CSc1ccc2nnc(-c3ccncc3)n2n1)NCc1ccco1	i	i	i	3.2µM	i
CCC(CO)Oc1cc(NC(=O)Cc2ccccc2F)c2ncn(C(C)C)c2c1 (centres undefined)	i	i	nt	nt	nt
CCc1ccc(CN2CCC(CO)(CC3CCCCO3)CC2)o1 (centres undefined)	i	i	i	i	i
O=C(NC1CC1)C1CCN(S(=O)(=O)c2cc([N+](=O)[O-])ccc2Cl)CC1	i	i	i	?	nt

Compound activity: PubChem, National Center for Advancing Translational Sciences (NCATS)
